# Assay results: PubChem BioAssay (NCI)
# The panel holds about 83,000 compounds, 20% with a hit somewhere; the sample as a whole holds those more often.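 Values shown are percent growth following 48 h exposure of cells in 96-well plates to a single concentration of compound; below 10 was considered active.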 Unmarked numbers belong to inactive results. The source made the active and inactive calls.
# Test system: HL-60(TB) leukemia
# Experiment: NCI-60 one-dose screen, 48 h (100 = growth as untreated, 0 = no growth, -100 = all killed)
# Conditions: 10 µM unless noted
row,SMILES,growth
1,O=[N+]([O-])c1cccc(-c2nc3sccn3c2-c2ccnc(NCCCNS(=O)(=O)c3ccc(Cl)cc3)n2)c1,26.1%
2,N#CC(C#N)N=Nc1ccc(Cl)cc1Cl,53%
3,CC(=O)Cc1nsc(NC(=O)c2cc(-c3cc(Cl)ccc3Cl)oc2C)n1,94.3%
4,COc1cc(/C(Cl)=C/C=C/C(=O)c2c(C)[n+]([O-])c3ccc(Cl)cc3[n+]2[O-])cc(OC)c1OC,11.9%
5,O=C1c2ccccc2C(=O)c2c(N=Nc3sc(=O)[nH]c3S)cccc21,111%
6,NS(=O)(=O)Oc1ccc(-c2sc3cc(O)ccc3c2C(=O)c2ccc(OCCN3CCCCC3)cc2)cc1,47.7%
7,CCCc1cn(CC(=O)Nc2nc3ccccc3s2)nn1,101%
8,C=C1C(=O)O[C@H]2[C@H]1CC/C(COC(=O)c1ccc(C(=O)O)s1)=C\CC[C@@]1(C)O[C@@H]21,-31.4% (active)
9,Nc1ncc(-c2cnn(C3CCNCC3)c2)cc1-c1nc2cc(Cl)ccc2o1,-71.3% (active)
10,CC/C=C\C[C@H](F)C/C=C1/C(=O)C=C[C@@H]1C/C=C\CCCC(=O)O,-16.1% (active)
11,Cc1n(Cc2ccc3ccccc3c2)c(Cl)c(Cl)[n+]1Cc1ccc2ccccc2c1,-34.6% (active)
12,CSc1nc(=O)n(Cc2ccc(Cl)cc2)c(=O)[nH]1,105%
13,CCCCNc1nc(NN2C(=O)c3cccc4cccc(c34)C2=O)nc(-n2cnc3ccccc32)n1,94.2%
14,CC[C@H](Nc1nc(N)nc(C)c1C#N)c1nc2cccc(CN(C)c3ncc(C(=O)NO)cn3)c2c(=O)n1-c1ccccc1,0.763% (active)
15,CCCC[N+](C)(N)CCCC,104%
16,CC/C(=C(\c1ccc(Cl)cc1)c1ccc(OCCN2CCCCC2)cc1)c1ccc(O)cc1,-40.4% (active)
17,CC(C)(C)n1cc(-c2ccnc(NCCNS(=O)(=O)c3ccc(O)cc3)c2)c(-c2cccc(O)c2)n1,101%
18,CCCCc1oc2ccccc2c1C(=O)c1ccc(O)cc1,68%
19,CCOC(=O)C1=C(c2ccccc2)N=C2N(c3ccccc3)N=C(C(C)=O)N2C1c1ccc(F)cc1 (configuration not stated),89.8%

row,SMILES,growth
1,CCCn1c2cc(OCc3cn(-c4ccc(Cl)cc4)nn3)ccc2c2ccnc(C)c21,-51.4% (active)
2,O=C(Nc1ccc(NS(=O)(=O)c2ccc(F)cc2)cc1)C12CC3CC(CC(C3)C1)C2,96.1%
3,C=C(C)[C@@H]1CC[C@]2(C(=O)N3CCN(C)CC3)CC[C@]3(C)[C@H](CC[C@@H]4[C@@]5(C)C/C(=C/c6ccco6)C(=O)C(C)(C)[C@@H]5CC[C@]43C)[C@@H]12,64.2%
4,Cc1nc2sc(C(=O)Nc3cccc4ccccc34)c(N)c2cc1C(O)c1ccccc1 (configuration not stated),-55.1% (active)
5,O=C(Nc1ccccc1C(=O)N/N=C(\c1ccccc1)c1ccccn1)c1ccc(F)cc1,-1.1% (active)
6,CC1(C)N=C(N)N=C(N)N1c1ccc(Cl)c(Cl)c1,35.7%
7,Cn1cnc([N+](=O)[O-])c1/C=C1\Oc2ccc(Br)cc2C1=O,75.5%
8,O=C(O)c1ccc2c(c1Sc1ccccc1)C(=O)c1ccccc1C2=O,95.8%
9,COc1ccc2[nH]c(C(=O)OCc3ccc4c(Br)cc(Br)c(O)c4n3)cc2c1,-32.7% (active)
10,CCN1CCN(CC(=O)Nc2ccc(-c3cn4c(n3)sc3cc(Oc5ccnc(C(=O)NC)c5)ccc34)cc2)CC1,-35.4% (active)
11,Clc1cccc(Cl)c1/C=C/c1cc(/C=C/c2c(Cl)cccc2Cl)[nH]n1,12.6%
12,Cc1cc(=O)n(-c2ccc(F)cc2)[nH]1,101%
13,COc1ccc(/C(=C\c2cc(OC)c(OC)c(OC)c2)C(=O)Nc2nc3ccc(Cl)cc3s2)cc1,81.4%
14,O=C(Nc1ccncc1)C(=O)c1cn(S(=O)(=O)c2cccc(Cl)c2F)c2ccccc12,68.5%
15,CN(C)c1ncnc2c1cnn2C,108%
16,Nc1nc(SN=Nc2ccc(S(N)(=O)=O)cc2)c2[nH]cnc2n1,-16% (active)
17,Cc1ccc(C(=O)NN2C(=O)CSC2c2ccc(Cl)cc2)cn1 (configuration not stated),139%
18,N#Cc1cnc2cc(OC[C@@H](O)CO)c(NC(=O)CC3CSSC3)cc2c1Nc1ccc(OCc2cccc(F)c2)c(Cl)c1,-56.4% (active)
